# Bioassay records: PubChem BioAssay, National Center for Advancing Translational Sciences (NCATS)
# TbPYK inhibitor: inhibitors of Trypanosoma brucei pyruvate kinase; Q57TT1; Potency, µM (highest dose often 76.8 µM), without a hit: at the highest dose activity, negative = inhibition, usual class: inhibitors; 0.12% of 410,000 active; TbPYK enzyme, Kinase-Glo Plus ATP luminescence, 45 min; further: on the % scale 0 is the no-effect control and ±100 the full control effect; nearly all actives have a fitted effect of over 50% in size
#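 Glycolytic pyruvate kinase of T. brucei was incubated with substrate, test compound and 130 uM ADP for 45 minutes at room temperature. Luminescent Kinase-Glo Plus signal was measured after 10 minutes.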
# RE007 growth inh: less growth of the S. pombe RE007 Vpr strain; S. pombe RE007 Vpr strain, BacTiter-Glo ATP luminescence, 24 h; Potency, µM (titrated, usually from 92.2 µM), for inactives: top-dose activity change, negative = less growth, usual class: inhibitors; 0.21% of 360,000 active; AID 651644; active means well fitted falling curve with a large enough effect; inconclusive means small, poorly fitted or top-dose-only effect; inactive means no such curve, though single readings can be large or run the other way; further: on the % scale 0 is the no-effect control and ±100 the full control effect; nearly all actives have a fitted effect of over 50% in size
#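 Fission yeast RE007 carrying one integrated HIV-1 vpr copy, seeded at OD 0.01 in PMG+AL medium with 23 nL pinned compound. Grown 24 h at 30 degrees; viability read by BacTiter-Glo luminescence after 5 min.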
# AmpC detergent: blocks E. coli AmpC beta-lactamase in detergent assay. AID 485294. Potency, µM (top dose mostly 114 µM), for inactives: at the top dose activity change, negative = inhibition, most hits filed as inhibitors. AmpC hydrolysis of nitrocefin, absorbance 480 nm, 0.01% Triton. 0.041% of 370,000 active. P00811;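 further: 0% = no-compound wells and -100% = no-enzyme wells; nearly all actives have a fitted effect of over 25% in size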
# Target sequence (P00811 whole entry, looked up): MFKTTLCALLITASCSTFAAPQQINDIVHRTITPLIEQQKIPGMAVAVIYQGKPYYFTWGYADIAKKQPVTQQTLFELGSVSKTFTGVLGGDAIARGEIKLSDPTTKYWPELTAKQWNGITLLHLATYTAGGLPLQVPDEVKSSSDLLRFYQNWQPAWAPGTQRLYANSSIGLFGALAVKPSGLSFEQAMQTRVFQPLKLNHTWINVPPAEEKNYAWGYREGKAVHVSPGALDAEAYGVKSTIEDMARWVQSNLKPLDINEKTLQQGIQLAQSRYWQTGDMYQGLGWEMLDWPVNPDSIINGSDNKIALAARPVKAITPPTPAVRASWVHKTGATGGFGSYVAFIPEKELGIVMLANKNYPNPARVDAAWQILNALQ
#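 AmpC (5.3 nM in the dispensed reagent) in 20 mM phosphate pH 7.0 with 0.01% (detergent screen) or 0.0001% Triton X-100 was preincubated with compounds for 15 min at room temperature. Nitrocefin was then added from an 800 uM solution, and hydrolysis was followed at 480 nm.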
# Sm TGR block: S. mansoni TGR enzyme inhibition; purified TGR, DTNB reduction, TNB absorbance 405 nm; Potency, µM (titrated, usually from 114 µM), for inactives: at the top dose activity change, negative = inhibition, actives largely listed as inhibitors; 3% of 360,000 active; AID 485364; Q962Y6; further: on the % scale 0 is the no-effect control and ±100 the full control effect; nearly all actives have a fitted effect of over 60% in size
#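 TGR 20 nM + NADPH 100 uM (dispensed conc.), cpd preinc 15 min RT; start with NADPH (500 uM addition) then DTNB (15 mM addition). Kinetic TNB absorbance, 405 nm filter. Four-parameter Hill fit across titration.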
# SARS PLP yeast: SARS-CoV PLP inhibition in yeast; S. cerevisiae expressing SARS-CoV PLpro, growth rescue; Potency, µM (doses to about 32.9 µM), for inactives: at the highest dose activity, positive = growth rescue, usual class: activators; 0.19% of 330,000 active; AID 485353; calls by dose curve; further: 0% is about no effect; nearly all actives have a fitted effect of over 55% in size
# AmpC inh no detg: blocks E. coli AmpC beta-lactamase in detergent-free assay; P00811; AmpC nitrocefin hydrolysis, absorbance 480 nm, 0.0001% Triton; 0.52% of 330,000 active; Potency, µM (highest dose often 57.1 µM), without a hit: at the top dose activity change, negative = inhibition, usual class: inhibitors; AID 485341;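 further: plate controls were no compound for no effect and no enzyme for full effect; nearly all actives have a fitted effect of over 20% in size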
#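 AmpC (5.3 nM in the dispensed reagent) in 20 mM phosphate pH 7.0 with 0.01% (detergent screen) or 0.0001% Triton X-100 was preincubated with compounds for 15 min at room temperature. Nitrocefin was then added from an 800 uM solution, and hydrolysis was followed at 480 nm.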
# Starred values were filed as active, the others as inactive; ? = inconclusive; · = no result shown; ! = not active in a repeat; [ ] = dose if it differs, or a comment. Only some compounds are listed: those with a hit (about 3.3% of all), similar ones and a draw of the others. Unless noted, the call rests on the fitted dose curve; in most records, active means well fitted curve in the direction sought with a large enough effect; inconclusive means small, poorly fitted or top-dose-only effect, or another doubt; inactive means no such curve, though single readings can be large; an effect the other way counts as inactive or inconclusive. Potency means the concentration at half of the fitted maximal effect.
SMILES,TbPYK inhibitor,RE007 growth inh,AmpC detergent,Sm TGR block,SARS PLP yeast,AmpC inh no detg
COc1ccc(S(=O)(=O)NCCc2cn3ccsc3n2)cc1OC,0.0%,·,-1.4%,39.8µM*,·,·
C=CCNC(=O)Nc1ccc(Br)cc1Cl,10.1%,1.2%,-7.3%,7.1%,0.7%,-13.6%
CC(=O)c1ccccc1OCCCN1CCCCC1,3.7%,-19.3%,-2.1%,31.6µM*,3.2%,2.5%
CN1c2ccsc2/C(=N/NC(=O)c2c(F)cccc2F)CS1(=O)=O,-6.8%,3.6%,1.8%,1.9%,21.4%,-19.0%
Cc1ccc(-c2csc(Nc3ccc(S(N)(=O)=O)cc3)n2)o1,-19.1%,1.9%,1.7%,1.78µM*,14.0%,-55.1%
CCN(CC)CCCN1C(=O)C(O)=C(C(=O)c2ccc(C)o2)C1c1ccc(C)o1 (stereo not given),-9.8%,-3.1%,6.2%,50.1µM*,-34.5%,-12.9%
CC(C)(C)C(=O)NC(NC(=S)Nc1sc2c(c1C#N)CCCC2)C(Cl)(Cl)Cl (stereo not given),-12.8%,2.2%,-7.1%,5.4%,0.1%,1.12µM*
COCC1CCCN(C(=O)c2ccc3oc(CCCc4ccccc4)nc3c2)C1 (stereo not given),-3.7%,-8.2%,2.6%,28.2µM*,1.0%,22.7%
CCOc1ccc(C2C(C(=O)c3ccc(C)o3)=C(O)C(=O)N2CCCN(CC)CC)cc1 (stereo not given),7.4%,-6.0%,-4.0%,35.5µM*,0.1%,-5.9%
CCOC(=O)c1ccc(NS(=O)(=O)c2ccc3c(c2)CCN3C(=O)CC)cc1,2.4%,·,20.2%,-26.8%,·,·
CC(C)CCn1c(=O)c2sccc2n2c(CCCC(=O)Nc3ccc(F)c(Cl)c3)nnc12,1.6%,·,0.2%,-4.7%,·,·
O=C1CC(c2ccc(O)cc2)Oc2cc(O)cc(O)c21 (stereo not given),1.4%,-14.0%[18.4 µM],-19.9%,-13.5%,1.5%,-29.7%
O=C(CSc1nnc(-c2ccncc2)n1Cc1ccco1)N1c2ccccc2Sc2ccc(Cl)cc21,-6.8%,-16.9%,-14.3%,44.7µM*,2.5%,-13.2%
CCN1CCN(C(c2cccc(OC)c2OC)c2nnnn2Cc2ccco2)CC1 (stereo not given),-1.1%,-6.3%,0.9%,0.0%[57.1 µM],-1.7%,0.1%
CC(C)(S)C(=O)NC(CS)C(=O)O (stereo not given),-0.1%,·,·,·,·,·
COc1ccccc1S(=O)Cc1ccc(C(=O)NCc2ccccc2Cl)o1 (stereo not given),-23.6%,5.3%,-7.3%,15.8µM*,3.5%,0.8%
CCCS(=O)(=O)c1ncc(Cl)c(C(=O)Nc2ccc(S(=O)(=O)Nc3ncccn3)cc2)n1,-12.6%,4.2%,1.2%,12.6µM*,6.1%,-14.0%
CC1=CC(=Nc2c(C)n(C)n(-c3ccccc3)c2=O)C=CC1=O,·,·,-0.4%,2.82µM*,-0.5%,-17.2%
COc1cc(O)ccc1-c1nc2cc(C)ccn2c1Nc1ccccc1C,-7.2%,·,10.7%,6.7%,·,·
Cc1[nH]c2ccccc2c1CCC(N)=O,-11.5%,-0.9%,-16.6%,-4.4%,0.5%,-14.5%
CC(=O)Nc1ccc(S(=O)(=O)Nc2ncccn2)cc1,4.2%,11.1%,-8.8%,-4.7%,8.0%,-6.2%
COc1cc(Cl)c(S(=O)(=O)N2CCN(c3c(C)cccc3C)CC2)cc1Cl,5.6%,·,0.9%,3.4%,·,·
Clc1ccc2c(c1)CCc1cccnc1C2=C1CCNCC1,-6.7%,·,?,44.7µM*!,-7.4%,115.3%
Cc1ccnc(NC(c2cc(C)ccc2O)c2ccc3cccnc3c2O)c1 (stereo not given),50.5%,·,6.5%,0.355µM*,·,·
Cc1ccc(-c2nnn(CC(=O)N(Cc3ccco3)C(C(=O)NC(C)(C)C)c3cccs3)n2)o1 (stereo not given),-0.8%,11.1%,-11.3%,17.8µM*,-1.9%,-12.4%
O=C(c1nc2ccc(Cl)cn2c1CN1CCCC1)N1CCc2ccccc2C1,2.1%,-4.0%,-5.0%,39.8µM*,4.5%,19.8%
